Inconclusive results are not listed. Active and inactive are the calls of the source. Rule for the calls: active = hit-call score of the fitted dose curve at least 0.9, where 1 is the maximum; inconclusive = response in the unintended direction; inactive = score below 0.9.

For orientation: AC50 means the midpoint of the concentration-response curve, whichever way the signal moves.

In this assay the target is Estrogen receptor (Homo sapiens) (UniProt P03372). Nature of the assay: ERF_US_NR_hESR1: Eurofins (ERF) Nuclear Receptor (NR) Cell Based Protein-Protein Interaction LeadHunter Assay for human Estrogen Receptor alpha (ERa) Agonism. The method, then: ERF_US_NR_hESR1 is a cell-based, single-readout assay that uses extracted gene-proteins in a cell-line assay. Measurements were taken 5 hours after chemical dosing in a 384-well plate. See ERalpha Human Estrogen NHR Cell Based Agonist Protein-Protein Interaction Assay, DiscoverX.ERF_US_NR_hESR1 is an assay component calculated from the ERF_US_NR_hESR1 assay. It is designed to […].Data from the assay component ERF_US_NR_hESR1 was analyzed at the assay endpoint, ERF_US_NR_hESR1, in the positive analysis fitting direction relative to DMSO as the negative control and baseline of activity. Using a type of binding reporter, gain-of-signal activity can be used to understand changes in binding as they relate to gene ESR1. To generalize the intended target to other relatable targets, this assay endpoint is annotated to the nuclear receptor intended target family, where the subfamily is steroid.
Sequence of Estrogen receptor (Homo sapiens) (P03372 whole entry, looked up): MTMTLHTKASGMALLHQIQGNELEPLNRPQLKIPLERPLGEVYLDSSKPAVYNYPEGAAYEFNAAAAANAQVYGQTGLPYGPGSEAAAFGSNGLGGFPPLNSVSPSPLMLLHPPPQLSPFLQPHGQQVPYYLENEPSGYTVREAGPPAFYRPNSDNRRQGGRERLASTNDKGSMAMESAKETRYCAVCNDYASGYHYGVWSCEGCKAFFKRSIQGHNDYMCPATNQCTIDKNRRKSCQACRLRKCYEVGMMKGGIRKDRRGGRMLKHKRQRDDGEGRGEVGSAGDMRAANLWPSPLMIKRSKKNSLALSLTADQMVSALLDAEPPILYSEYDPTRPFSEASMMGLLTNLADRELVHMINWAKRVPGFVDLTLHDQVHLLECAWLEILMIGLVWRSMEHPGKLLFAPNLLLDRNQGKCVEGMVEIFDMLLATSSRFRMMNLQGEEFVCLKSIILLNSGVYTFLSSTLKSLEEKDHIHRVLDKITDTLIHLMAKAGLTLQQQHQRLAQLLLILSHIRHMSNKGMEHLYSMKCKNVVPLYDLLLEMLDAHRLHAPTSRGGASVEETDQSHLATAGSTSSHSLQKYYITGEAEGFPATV
Cells were seeded in a total volume of 20 uL into white walled, 384-well microplates and incubated at 37C overnight prior to testing. Briefly, intermediate dilution of sample stocks was performed to generate 5X sample in assay buffer. 5 uL of 5X sample was added to cells and incubated at37C for 300 minutes. Final assay vehicle concentration was 1%. The results are expressed as a percent efficacy of the control ligand.
Regarding `FC(F)(F)C(F)(F)C(F)(F)C(F)(F)CCI`, the outcome was inactive. On to `OCC(F)(F)C(F)(F)C(F)(F)C(F)(F)C(F)(F)C(F)(F)CO`, for which the half-maximal activity concentration (AC50) was 25.3 µM (active).

Turning to `FC(F)(I)C(F)(F)C(F)(F)C(F)(F)C(F)(F)C(F)(F)I`, the AC50 is 12.1 µM (active). Take `N=C(N)C(F)(F)C(F)(F)C(F)(F)C(F)(F)C(F)(F)C(F)(F)C(F)(F)F`: the compound was called inactive. Same read-out and setting: next, `OCCC(F)(F)C(F)(F)C(F)(F)C(F)(F)C(F)(F)C(F)(F)F`: “inactive”; `O=C(O)C(F)(OC(F)(F)C(F)(OC(F)(F)C(F)(F)C(F)(F)F)C(F)(F)F)C(F)(F)F` (stereo not drawn): “inactive”; `FC(F)(F)C(F)(F)C(F)(F)C(F)(F)C(F)(F)C(F)(F)I`: “inactive”. The same measure, in the same setting: next, `O=P(O)(O)OCCC(F)(F)C(F)(F)C(F)(F)C(F)(F)C(F)(F)C(F)(F)F`: “inactive”; `C=CC(=O)OCC(F)(F)C(F)(F)C(F)(F)C(F)(F)C(F)(F)C(F)(F)C(F)(F)C(F)F`: “inactive”; `OCCC(F)(F)C(F)(F)C(F)(F)C(F)(F)C(F)(F)C(F)(F)C(F)(F)C(F)(F)F`: “inactive”.

Consider `OCC(F)(F)C(F)(F)C(F)(F)C(F)(F)C(F)(F)C(F)(F)C(F)(F)C(F)(F)CO`, for which the AC50 was 17.1 µM (active). Regarding `NC(=O)C(F)(F)C(F)(F)C(F)(F)C(F)(F)C(F)(F)C(F)(F)C(F)(F)F`, the outcome was inactive. Same read-out and setting: next, `FC(F)(I)C(F)(F)C(F)(F)C(F)(F)I`: “inactive”.
